# Inconclusive results are not listed. A call without a number means that no potency is given here. The source made the active and inactive calls. The call rests on the fitted dose curve; in most records, active means well fitted cell-killing curve with a large enough effect in the repeat runs; inconclusive means weak or mixed curves, or effect the other way; inactive means flat fitted curve, though single readings scatter.
# Assay: qHTS RealTime-Glo MT Cell Viability Assay in HepG2 cells - 40 hour (AID 1224870); further: nearly all actives have a fitted effect of over 50% in size
# Details: RealTime-Glo luminescence; series mostly up to 76.8 µM
# Text: National Center for Advancing Translational Sciences [NCATS]
# NIH Chemical Genomics Center [NCGC]
# U.S. Environmental Protection Agency [EPA]
# National Institutes of Environmental Health Sciences [NIEHS]
# National Toxicology Program [NTP]
# U.S. Food and Drug Administration [FDA]
# Measure of cell viability is critical in the cell-base assay. Analysis of cell viability is necessary for the characterization of cell responses to cytotoxic drugs and environmental stress. A RealTime-Glo MT Cell Viability Assay to monitor cell viability in real time of continues cell culture during 40 hours of compound treatment was used to screen Tox21 10K library compounds in HepG2 cells. The RealTime-Glo MT Cell Viability Assay is a nonlytic, homogeneous, bioluminescent method to measure cell viability in real time using a simple, plate-based method. The assay involves adding NanoLuc luciferase and a cell-permeant prosubstrate to cells in culture. Viable cells reduce the proprietary prosubstrate to generate a substrate for NanoLuc luciferase. This substrate diffuses from cells into the surrounding culture medium, where it is rapidly used by the NanoLuc Enzyme to produce a luminescent signal. The signal correlates with the number of viable cells, making the assay well suited for cytotoxicity studies.
# Tox21 Assay Protocol Summary:
# The mixture of HepG2 cell suspension and reagents were dispensed at 600cells/6 ul/well in 1536-well tissue culture treated black solid bottom plates using a Multidrop dispenser. After the assay plates were incubated at a 37 C/5% CO2 incubator for 5 hours, 23 nL of compounds dissolved in DMSO, positive and negative controls was transferred to the assay plate by a pintool work station. The plates were incubated at 37 C for 40 hours. The luminescence intensity were measured at 0h, 8h, 16h, 24h, 32h and 40h time points using ViewLux plate reader during compound treatment.
# Potency means the concentration at half of the fitted maximal effect.
row,SMILES,Potency
1,CC(C)(C)OO,inactive
2,N#CCCO,inactive
3,CN(C)CCc1c[nH]c2cccc(O)c12,inactive
4,CCc1nn(C)c(C(=O)NCc2ccc(C(C)(C)C)cc2)c1Cl,inactive
5,CC(C)[C@H](C(=O)OC(C#N)c1cccc(Oc2ccccc2)c1)c1ccc(OC(F)F)cc1 (stereo not given in full),inactive
6,FC(F)(F)c1cccc(C2=CCN(CCc3ccc4ccccc4c3)CC2)c1,inactive
7,C1CCC2CCCCC2C1 (stereo not given),inactive
8,BrC(Br)Br,inactive
9,[Cl][Sb]([Cl])[Cl],inactive
10,C=CCC1=C(C)C(OC(=O)C2C(C=C(C)C)C2(C)C)CC1=O (stereo not given),inactive
11,[Cl][Sn]([c]1ccccc1)([c]1ccccc1)[c]1ccccc1,2.61 µM (active)
12,O=[N+]([O-])c1cc(Cl)ccc1Cl,inactive
13,CCN,inactive
14,COc1cccc2c1C(=O)c1c(O)c3c(c(O)c1C2=O)C[C@@](O)(C(=O)CO)CC3OC1CC(N2CCOC(OC)C2)C(O)C(C)O1 (stereo not given in full),0.0338 µM (active)
15,COS(=O)(=O)c1ccc(C)cc1,inactive
16,Cl/C=C\CCl,inactive
17,ClC1=C(Cl)C2(Cl)C3C(Cl)C=CC3C1(Cl)C2(Cl)Cl (stereo not given),inactive
18,NC(=O)CCl,inactive
19,CCOP(=S)(OCC)SCS(=O)(=O)CC,inactive
20,C[C@@H](Oc1ccc(Cl)cc1Cl)C(=O)O,inactive

row,SMILES,Potency
1,N#Cc1ccccc1Cl,inactive
2,CCOC(=O)CC(=O)CCl,inactive
3,CCCN(CCC)c1c([N+](=O)[O-])cc(S(N)(=O)=O)cc1[N+](=O)[O-],49 µM (active)
4,Cc1ccc(OP(=O)(Oc2ccccc2)Oc2ccccc2)cc1,inactive
5,Cc1cc(N=Nc2ccccc2C)ccc1N,inactive
6,Cc1cc(C(C)(C)c2cc(C)c(O)c(C)c2)cc(C)c1O,inactive
7,N#CCc1ccc(Cl)cc1,inactive
8,S=C(SSC(=S)N1CCCCC1)N1CCCCC1,0.213 µM (active)
9,Clc1ccc(C(Cl)(Cl)Cl)c(Cl)c1,inactive
10,BrCBr,inactive
11,CCCN(CCC)CCc1c[nH]c2ccccc12,inactive
12,CC(C)C1CCC(Cc2ccc(Cl)cc2)C1(O)Cn1cncn1 (stereo not given),48.5 µM (active)
13,O=CC(Br)(Br)Br,43.5 µM (active)
14,CCc1cc(C)cc(CC)c1-c1c(OC(=O)C(C)(C)C)n2n(c1=O)CCOCC2,inactive
15,C=CCOC(N)=O,inactive
16,COc1ccc([N+](=O)[O-])cc1O,inactive
17,C=CC(=O)OCC(COC(=O)C=C)(COC(=O)C=C)COC(=O)C=C,5.49 µM (active)
18,ClC1=C(Cl)[C@]2(Cl)[C@H]3[C@H]([C@H]4C=C[C@H]3C4)[C@@]1(Cl)C2(Cl)Cl,inactive
19,N#Cc1c(-c2ccc(Cl)cc2)[nH]c(C(F)(F)F)c1Br,inactive
20,OC(Cc1ccccc1Cl)(Cn1cncn1)C1(Cl)CC1 (stereo not given),inactive
